Sampled rows, rich in hits. Any-hit rate of the full collection: about 2.4%.
CHO-K1 Ca antag = M1 antagonist counterscreen hit in parental CHO-K1 cells | ATP-induced calcium, Fluo-8 fluorescence | inhibition, % at 3 µM | 0.6% of 360,000 active | AID 602250;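 active = inhibition above a per-plate cutoff, the plate's mean sample inhibition plus 3 SD, cut at about 24% in these data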
M1 ag parental = counter-screen for M1 agonists: effect in parental CHO-K1 cells | Fluo-8 calcium fluorescence; scaled to maximal ATP response, vehicle zero | activation, % at 3 µM | 0.48% of 360,000 active; in the data active = activation above about 15%;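 also: untransfected CHO-K1 host cells lacking M1 receptor as counterscreen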
CHO-K1 Ca PAM = M1 PAM counterscreen hit in parental CHO-K1 cells; ATP EC20, Fluo-8 calcium fluorescence; 0% at ATP EC20, 100% at ATP max; activation, % at 3 µM; 0.02% of 360,000 active; AID 602247;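 active = activation above the run cutoff, the mean activation of all test compounds plus 3 SD, cut at about 40% in these data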;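 also: peak over basal fluorescence ratio in a 140 s read after ATP addition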
M1 PAM = human CHRM1 positive allosteric modulation. P11229. CHO-K1 hM1, Fluo-8 calcium fluorescence, ACh EC20; 0% = ACh EC20, 100% = maximal ACh. activation, % at 3 µM. 0.088% of 360,000 active. AID 588819; in the data active = activation above about 19%, passing the limit was not always enough
Target sequence (P11229 whole entry, looked up): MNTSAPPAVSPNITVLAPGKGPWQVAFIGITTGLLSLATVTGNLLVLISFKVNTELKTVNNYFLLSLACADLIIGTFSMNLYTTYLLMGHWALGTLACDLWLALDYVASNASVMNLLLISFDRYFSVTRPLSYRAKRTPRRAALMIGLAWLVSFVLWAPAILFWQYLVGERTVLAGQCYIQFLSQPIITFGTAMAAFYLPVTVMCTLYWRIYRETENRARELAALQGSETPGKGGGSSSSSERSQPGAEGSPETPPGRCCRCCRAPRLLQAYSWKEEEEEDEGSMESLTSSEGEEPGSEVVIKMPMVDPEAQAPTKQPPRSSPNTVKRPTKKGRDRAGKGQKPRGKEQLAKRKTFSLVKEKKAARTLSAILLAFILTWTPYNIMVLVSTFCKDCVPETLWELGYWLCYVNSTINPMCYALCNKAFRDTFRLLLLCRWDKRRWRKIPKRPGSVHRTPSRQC
CHRM1 agonist = agonists of human M1 muscarinic receptor; P11229; CHO-K1 hM1, Fluo-8 calcium fluorescence, agonist mode; 0% DMSO, 100% acetylcholine EC100; activation, % at 3 µM; 0.33% of 360,000 active;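 active = activation above the run's mean compound activation plus 3 SD, cut at about 16% in these data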;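 also: peak over basal fluorescence ratio within a 140 s kinetic read after compound addition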
M1 antag = human CHRM1 antagonism; inhibition, % at 3 µM; P11229; AID 588852; 1.3% of 360,000 active; CHO-K1 hM1, Fluo-8 calcium fluorescence, ACh EC80 antagonist;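 active = percent inhibition above its own plate's cutoff, namely the mean of that plate's compound wells plus 3 SD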;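 also: peak over basal fluorescence ratio during 140 s after agonist addition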
Large screens that a line does not name were inactive.

CN(C)S(=O)(=O)c1cccc(NC(=O)c2ccc(-n3cncn3)c([N+](=O)[O-])c2)c1	none
CC(=O)c1ccc2c(c1)N(CCCN(C)C)c1ccccc1S2	M1 antag 95.4
Cc1ccc(Cn2c(C)c(C(=O)NCc3ccc4c(c3)OCO4)sc2=O)cc1	none
O=C(C[n+]1cc(-c2ccc(Cl)cc2)n2c1CCC2)Nc1nc(-c2ccc(F)cc2)cs1	M1 ag parental 18
CC1CN(C(=O)COC(=O)/C=C/c2ccc(C(F)(F)F)cc2)CC(C)O1 (stereo not given)	none
CC(C)Cc1ccc(C(C)NC(=O)c2ccc(=O)[nH]c2)cc1 (stereo not given)	M1 ag parental 15.4
CC(NC(=O)CNC(=O)c1ccc2c(c1)OCO2)c1ccc(S(N)(=O)=O)cc1 (stereo not given)	none
CC(=O)Nc1cccc(OCC(=O)Nc2ccccc2)c1	none
CCCNC(=O)Cn1c(=O)/c(=C\c2ccc(-c3ccc([N+](=O)[O-])cc3)o2)s/c1=C\C(=O)C(C)(C)C	M1 ag parental 23, CHRM1 agonist 22, M1 antag 37
O=C(NCc1ccco1)c1cccc(-c2cncc3nccn23)c1	none
CCOCc1nnc(NC(=O)c2ccco2)s1	none
CC(=O)Cc1nsc(Nc2ccc(Cl)cc2)n1	none
COc1ccc(CNC(=O)c2cccnc2)cc1	none
CCOC(=O)c1c(C)oc2c1c(CN1CCN(C(=O)OCC)CC1)c(O)c1ccccc12	CHRM1 agonist 17
COC(=O)[C@]1(Cc2ccccc2)N[C@H](CN(C)C(=O)c2ccc(F)cc2)[C@@H]2C(=O)N(C)C(=O)[C@@H]21	M1 PAM 26.8
O=C(CC(c1ccc(F)cc1)c1ccco1)N1CCOCC1 (stereo not given)	M1 PAM 28
COC(=O)c1cc(NC(=O)Nc2ccccc2)ccc1Cl	M1 ag parental 16
COc1ccccc1CNc1nc(NCc2ccccc2F)c2sccc2n1	CHO-K1 Ca antag 28, M1 ag parental 17, M1 antag 40
COc1ccc(CN(C)C(=O)C(Cc2ccccc2)NC(=O)c2ccccc2)cc1F (stereo not given)	M1 antag 42.3
O=c1c(/C=C(\O)c2ccccc2)nc2ccccc2n1-c1ccccc1	CHRM1 agonist 22
CCOC(=O)Cc1csc(NC(=O)Nc2cccs2)n1	M1 ag parental 16
CC(OC(=O)c1cccc(O)c1)C(=O)N(C)Cc1ccccc1 (stereo not given)	none
CCOC(=O)C1CCCN(C(=O)/C=C/c2cc(OC)c(OC)c(OC)c2)C1 (stereo not given)	CHRM1 agonist 23.9
CCOC(=O)N1CCC(N2Cc3cccc(C(=O)NC(C)c4ccc5c(c4)OCCO5)c3C2=O)CC1 (stereo not given)	CHO-K1 Ca antag 42
Cc1cccnc1C1=NOC(Cc2ccccc2)C(=O)N1CCOc1ccc(F)cc1 (stereo not given)	none
CC(Sc1ncn[nH]1)C(=O)c1c(N)n(C)c(=O)n(C)c1=O (stereo not given)	none
N=c1ccn(Cc2cccc(F)c2)cc1	M1 antag 41.7
O=C(CO/N=C/c1ccccc1OC(F)F)NCc1ccco1	M1 PAM 26
Cc1ccc(S(=O)(=O)N2CCN(C)CC2)cc1C	none
CCCCc1ccc(/C(C)=N/NC(=O)C2CCCC2)cc1	none
CN(C)S(=O)(=O)c1cccc(NC(=O)c2ccc(OC(F)(F)F)cc2)c1	M1 ag parental 19
CN(C)c1ccc2nc3c(=O)[nH]c(=O)nc-3n(CC(O)C(O)C(O)CO)c2c1 (stereo not given)	CHRM1 agonist 18
Cc1cccc(CNC(=O)C2CCC(=O)N(Cc3ccccc3F)C2)n1 (stereo not given)	none
COc1ccc2c(c1)CCc1c-2nc2ccccc2c1N1CCOCC1	none
O=C(C1CC1)N1CCN(Cc2ccccc2)CC1	none
COc1ccc(OCC(=O)Nc2cccc3ncccc23)cc1	CHO-K1 Ca antag 26.1
O=C1/C(=C\c2c(NCCOCCO)nc3ccccn3c2=O)SC(=S)N1Cc1ccco1	M1 ag parental 20, CHRM1 agonist 30
COC(=O)c1cc(=O)nc(NN=C2c3ccccc3-c3ccccc32)s1	none
CCOc1ccc2noc3c2c1C(=O)c1ccccc1-3	CHRM1 agonist 22
Cc1ccc(-c2nc(SCC(N)=O)c(C#N)c3c2CCCC3)cc1	CHO-K1 Ca antag 30.0
COc1cc(CN2C[C@@H](CO)O[C@@H](n3cnc4c(Nc5ccccc5)ncnc43)C2)cc(OC)c1OC	CHO-K1 Ca antag 33.4
COc1ccc(/C=C2\CN(Cc3ccccc3)C/C(=C\c3ccc(OC)cc3)C2=O)cc1	none
Cc1onc(-c2ccc(Cl)cc2Cl)c1-c1csc(N/N=C/c2ccccc2)n1	none
COC(=O)c1[nH]c2ccccc2c1NC(=O)CN1CCCCCC1	none
CSc1ccc(CN2CCN(Cc3ccc([N+](=O)[O-])cc3)CC2)cc1	M1 antag 41
CCC(C)Sc1cc(C(F)(F)F)c(C(=O)Nc2ccc(Cl)cc2)cn1 (stereo not given)	none
Cn1c(=O)[nH]c(=O)c2c1nc(NCc1ccccc1)n2CCCc1ccccc1	CHO-K1 Ca antag 26
Cn1c(CN2CCCC2)nc2cc(NC(=O)c3ccco3)ccc21	none
CN1C[C@@H]2C(c3ccc(Cl)nc3)C3(c4ccccc4)CC2(C3)[C@H]1c1ccccc1 (stereo not given in full)	M1 antag 83.5
O=C(C[n+]1cc(-c2ccc(F)cc2)n2c1CCC2)N1c2ccccc2Sc2ccccc21	M1 antag 96
CCCCN(C)CCCNC(=O)c1cccc(N2CCCC2=O)c1	none
CC(=O)Nc1ccc(C(=O)NC2CCSc3ccccc32)cc1 (stereo not given)	none
N#CCCn1c(SCC(=O)N2CCN(S(=O)(=O)c3ccccc3)CC2)nc2ccccc21	M1 antag 64
Cc1cc2nc3n(c2cc1C)CC1CC(C(=O)NCc2cccc(C(F)(F)F)c2)N(C)C31 (stereo not given)	none
Cc1ccccc1N=C/C=C1\N(C)c2ccccc2C1(C)C	M1 antag 25.2
CC(C)(C)c1ccc(OCCC(=O)OCC(=O)N2c3ccccc3NC(=O)C2(C)C)cc1	M1 antag 34

From PubChem BioAssay
